# Sampled rows, rich in hits. Any-hit rate of the full collection: about 4.7%.
# SARS 3CLpro inh – SARS-CoV 3CLpro protease inhibition; recombinant SARS-CoV 3CLpro, quenched FRET peptide cleavage; inhibition, % at 6 µM; actives 0.14% (n = 290,000); P0C6X7; in the data active means inhibition above about 12%
# RecA splice inh – inhibitors of M. tuberculosis RecA intein splicing; cell-free RecA intein splicing, fluorescence; actives 0.75% (n = 290,000); inhibition, % (concentration not given with the values); P9WHJ3; in the data active means inhibition above about 30%;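 further: 0% = vehicle wells and 100% = reference inhibitor control wells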
# GDH-TPI counter – inhibits GDH-TPI coupling enzymes, artifact for Mtb FBA screen. inhibition, % at 4.8 µM. GDH-TPI coupled enzyme counterscreen, NADH absorbance. actives 1.2% (n = 360,000);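 further: 0% = DMSO wells and 100% = wells lacking the enzyme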
# CCHF vOTU inh-1 – CCHFV vOTU protease inhibition. Pep-AMC fluorescence. inhibition, % at 11.5 µM. actives 0.55% (n = 370,000). AID 651958; further: 0% = vehicle wells with enzyme and 100% = no enzyme wells
# FBA Mtb inh – inhibits M. tuberculosis FBA enzyme; actives 2.3% (n = 360,000); purified M. tuberculosis FBA, fluorescence read-out; inhibition, % at 1 µM; in the data active means inhibition above about 27%;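 further: 0% = vehicle and 100% = reference inhibitor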
# VHR inh abs – inhibitors of human VHR1 phosphatase (DUSP3) | P51452 | recombinant VHR phosphatase, pNPP absorbance | inhibition, % at 13.3 µM | actives 0.52% (n = 290,000) | AID 1654; in the data active means inhibition above about 50%
# CCHF vOTU inh-2 – confirmation of CCHF virus vOTU protease inhibitors; shares compounds with CCHF vOTU inh-1; Recombinant CCHFV vOTU, Pep-AMC fluorescence; inhibition, % at 11.5 µM; actives 17% (n = 1,900); AID 686976
# * = called active by the depositor; . = not tested or not shown. Unless noted, no stated cut-off is given here; in the data, active means inhibition above about 30%; inactive means the rest.
SMILES,SARS 3CLpro inh,RecA splice inh,GDH-TPI counter,CCHF vOTU inh-1,FBA Mtb inh,VHR inh abs,CCHF vOTU inh-2
O=C(N/N=C/c1ccccc1Cl)c1[nH]c2ccc(Br)cc2c1-c1ccccc1,-6,19,7,-10,3,-1,.
COc1ccc2nc(-c3ccccc3)[nH]c(=O)c2c1,.,.,22,1,-1,.,.
CCOC(=O)C1=C(COC(=O)C2CC(=O)N(c3ccccc3CC)C2)NC(=O)NC1C (configuration not stated),.,.,4,-3,-1,.,.
C#CCNC(=O)C[C@H]1C[C@@]2(C(=O)OC)C(=C[C@H](C(C)C)O[C@@H]2C2CC2)N(CCCCCCCC)C1=O,.,.,.,39*,.,.,14
COCCN1C=C(C(=O)OC)C(c2cc3c(cc2Br)OCO3)C(C(=O)OC)=C1,-7,-2,.,.,.,-17,.
COC(=O)c1ccc(-c2nc3cc(Cl)c(N)cc3s2)cc1,0,3,-5,43*,6,3,-5
O=C1C=C(C2OC(CO)C(O)C2O)C(=O)N1 (configuration not stated),.,.,4,-3,4,.,.
Cc1cnc(C(=O)OCc2ccc(COC(=O)c3cnc(C)cn3)cc2)cn1,-2,0,-1,-7,1,17,.
COc1ccc2nc(-c3ccco3)c(-c3ccco3)nc2c1,1,-92,6,63*,4,-9,-15
O=C(COc1ccc(-c2ccccc2)cc1)NNC(=O)NC1CCCCC1,8,6,2,1,0,24,.
C#CCN1CC(COc2ccccc2)Oc2cccc(Oc3ccc(OC)cc3)c2S1(=O)=O (configuration not stated),.,.,.,20,.,.,.
N#Cc1cc(Cl)c(N2CCOCC2)cc1C#N,-4,0,5,7,2,22,.
CCOC(=O)C1(C)CCCN1C(=O)c1cc(F)ccc1C (configuration not stated),.,.,4,5,2,.,.
CCCCn1c(N)c(N(CC(C)C)C(=O)c2cccs2)c(=O)[nH]c1=O,.,-3,1,39*,2,.,-13
Fc1cccc(Cn2ccc3ccc(-c4ccc5ccn(Cc6cccc(F)c6)c5c4)cc32)c1,.,.,.,-2,.,.,.
C[C@@H]1CN([C@H](C)CO)C(=O)c2cc(Br)cnc2O[C@H]1CN(C)C(=O)c1ccccc1,.,.,8,34*,0,.,-19
COc1ccc(OC)c(NC(=O)/C=C/c2ccc(S(=O)(=O)N3CCOCC3)cc2)c1,.,.,16,-5,-2,.,.
C=CCn1c(-c2ccccc2)ccc(C#N)c1=O,0,4,-6,-2,1,14,.
O=C(/C=C/c1ccc([N+](=O)[O-])s1)N1CCCCC1,0,-4,16,32*,-3,8,32*
CC(=O)N1CCN(c2ccc(N3CCN(Cc4ccccc4)[C@H](C)C3)c(C)c2)[C@H](C)C1,.,.,.,-2,.,.,.
COc1ccc(-n2c(CSc3ccc(Cl)cc3)n[nH]c2=S)cc1,.,.,.,-1,.,.,.
Cc1cccc(C(=O)N[C@@H](C)C(=O)N2CCN(c3ncccn3)CC2)c1,.,.,-12,34*,5,.,-27
C=CCc1cc(/C=N/n2cnnc2)cc(OCC)c1O,0,-2,13,5,-1,25,.
O=C(Nc1cc([N+](=O)[O-])ccc1O)NC1CCS(=O)(=O)C1 (configuration not stated),.,.,2,36*,-9,.,-6
COc1ccc2cc3c(N)nn(C(=O)c4cccc(F)c4)c3nc2c1,4,-2,7,-5,-2,-9,.
SMILES,SARS 3CLpro inh,RecA splice inh,GDH-TPI counter,CCHF vOTU inh-1,FBA Mtb inh,VHR inh abs,CCHF vOTU inh-2
Cc1cc2c(cc1C)-c1nnnn1C(N1CCC(Cc3ccccc3)CC1)C(=O)N2 (configuration not stated),.,.,.,10,.,.,.
CCOc1ccc(/C=N/NC(=S)NC2CC3CC2C2C=CCC32)cc1 (configuration not stated),-3,3,6,-4,4,-14,.
O=C(O)c1cc(-c2cccc3ccccc23)nc2ccccc12,1,0,0,10,11,-29,.
CCOc1ccc(NC(=O)N(CCN2CCOCC2)Cc2ccc3c(c2)CCCN3CC)cc1,-3,-6,0,41*,1,42,-17
Cc1ccc(Cl)cc1-c1cc(C(=O)NCc2cc(C(F)(F)F)cc(C(F)(F)F)c2)[nH]n1,.,.,-4,33*,0,.,-19
CC(C)C[C@@H](CN1CCC[C@@H]1CN1C(=S)NC[C@@H]1Cc1ccc(O)cc1)N1C[C@H](Cc2ccc(O)cc2)N(CC2CCCCCC2)C1=S,.,.,.,32*,1,.,-17
CCOC(=O)/C=C(\C)Sc1cc(O)c2ccccc2c1O,11,.,7,111*,-5,28,98*
CCCn1c(=N)c(S(=O)(=O)c2ccccc2)cc2c(=O)n3cccc(C)c3nc21,-4,.,-7,-3,2,28,.
O=[N+]([O-])c1cccc2ccc(/C=C/c3cccc(Br)c3)nc12,-3,9,6,31*,-3,-13,-12
Nc1ccc(N=Nc2ccc(O)cc2)c(N)n1,.,.,12,38*,-12,.,7
CC1=C(C(=O)N2CCCCCC2)CC(CC(=O)NC2CC2)C(=O)N1Cc1ccccc1 (configuration not stated),.,.,.,1,3,.,.
CC(C)(C)OC(=O)N1CCCC(C(=O)Nc2cccc(C(=O)NCCCc3ccccc3)c2)C1 (configuration not stated),.,.,2,31*,0,.,1
CN(C)c1ccc(N/C=C/C(=O)c2ccccc2)cc1,0,0,13,60*,-5,-15,-4
Cc1ccnc(NC(=O)CCC(=O)N(CC(=O)NCc2ccc(F)cc2)Cc2ccccc2)c1,2,-2,-1,.,-1,25,.
Cc1cc2c(=Cc3ccc(N(C)C)cc3)c3ccccc3n2[n+]1C,.,.,7,34*,-12,.,9
COC(=O)[C@]12CCCCC=C1N(Cc1ccc(Cl)cc1Cl)C(=O)[C@H](CC(=O)NCCCCc1ccccc1)C2,.,.,.,33*,.,.,-14
CC(C)(C)OC(=O)[C@H](Cc1ccccc1)NC(=O)c1[nH]cnc1C(=O)Nc1ccc(Cl)cc1,.,3,6,31*,-3,15,8
C[C@@H]1COc2cc(N3CCOCC3)ccc2S(=O)(=O)N1,.,.,.,1,.,.,.
CCCC[C@@H]1C=C(C(=O)O)[C@H](c2ccc(CC)cc2)N1S(=O)(=O)c1ccc(C)cc1,.,.,14,30*,2,.,21
COCCCNc1c2c3c(cccc3[nH]c1=O)C(=O)c1ccccc1-2,-7,.,12,32*,-6,13,1
CC(C)C(C(=O)NCc1ccco1)N(C(=O)CNS(=O)(=O)c1ccccc1)c1ccccc1 (configuration not stated),1,0,-6,34*,-5,40,-13
Cc1ccc(C(=O)O)cc1S(=O)(=O)N1CCCC1,2,-2,0,-2,0,26,.

# Assay outcomes: PubChem BioAssay, several laboratories
